Screening data from PubChem.
INS promoter inh = TRM-6 insulin promoter activity inhibition. AID 1273. inhibition, % at 2 µM. TRM-6 cells (human fetal islet line), insulin promoter-eGFP reporter, imaging; reporter expression induced with tamoxifen. actives 0.9% (n = 130,000);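 active = inhibition above the mean plus 3 SD, with well images judged a real hit on visual review, cut at about 60% in these data, passing the limit was not always enough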
HCT116 PTEN-null = suppresses growth of cells with PTEN deletion. viability, % at 10 µM. HCT116 PTEN-null viability, CellTiter-Glo, 60 h; active compounds read low. actives 1.2% (n = 140,000). AID 827;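 active = viability at or below a set limit, 4 SD under the median of all tested compounds, cut at about 3.7% in these data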;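 also: PTEN knockout HCT116 line with beta catenin targeted HCT116 as companion control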
ROMK primary = modulators of human ROMK potassium channel; B-score at 10 µM; actives 2% (n = 130,000); Tet-inducible ROMK, thallium flux fluorescence; actives lie on both sides; P48048;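 active = signal ratio slope over the read window, or its plate-corrected B-score, at least 3 SD from the plate mean, either direction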;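 also: B-score of the F/F0 ratio slope over 7 to 12 s after thallium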
p97 ATPase inh = human p97 ATPase inhibition. P55072. recombinant p97 ATPase, Kinase-Glo ATP luminescence, 3 h. inhibition, % at 8 µM. actives 0.42% (n = 220,000). AID 1481; in the data active = inhibition above about 15%
Target sequence (P55072 whole entry, looked up): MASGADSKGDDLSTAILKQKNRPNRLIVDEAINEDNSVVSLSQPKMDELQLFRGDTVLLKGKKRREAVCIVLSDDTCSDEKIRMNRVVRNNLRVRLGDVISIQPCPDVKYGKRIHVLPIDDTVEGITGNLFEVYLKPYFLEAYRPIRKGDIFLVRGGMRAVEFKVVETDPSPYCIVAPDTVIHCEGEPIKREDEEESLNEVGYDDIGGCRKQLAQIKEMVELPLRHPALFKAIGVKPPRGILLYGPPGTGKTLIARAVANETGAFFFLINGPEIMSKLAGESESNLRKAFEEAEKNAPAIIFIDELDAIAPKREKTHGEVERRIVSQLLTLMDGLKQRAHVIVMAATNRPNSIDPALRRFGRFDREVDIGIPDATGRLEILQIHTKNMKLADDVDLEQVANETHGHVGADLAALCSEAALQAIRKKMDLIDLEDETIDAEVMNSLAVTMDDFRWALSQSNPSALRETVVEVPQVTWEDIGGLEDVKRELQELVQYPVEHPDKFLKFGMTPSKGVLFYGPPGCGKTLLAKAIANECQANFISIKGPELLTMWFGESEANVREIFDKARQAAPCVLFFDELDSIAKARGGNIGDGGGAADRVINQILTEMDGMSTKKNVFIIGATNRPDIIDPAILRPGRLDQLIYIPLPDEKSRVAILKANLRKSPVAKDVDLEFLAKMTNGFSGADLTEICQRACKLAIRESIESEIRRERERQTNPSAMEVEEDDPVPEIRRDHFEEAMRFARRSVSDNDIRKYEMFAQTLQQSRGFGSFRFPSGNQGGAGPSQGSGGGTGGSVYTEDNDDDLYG
L major viab = Leishmania major promastigote growth inhibition; Leishmania major promastigotes, resazurin fluorescence viability; inhibition, % at 10 µM; actives 9% (n = 200,000); AID 1063; in the data active = inhibition above about 50%;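 also: promastigotes grown with compound for 44 hours at 28 °C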
bCat KO growth = beta-catenin-lacking colon tumor cell growth suppression; AID 818; actives 1.5% (n = 140,000); HCT116 beta-catenin knockout viability, CellTiter-Glo, 60 h; active compounds read low; viability, % at 10 µM;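 active = viability at or under a set limit, the compound median less 4 SD, cut at about 6% in these data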
Of the large screens only hits and unclear results are named; the others gave an inactive call. Rows were chosen to be rich in hits. Some 10% of all compounds tested hit in one or more screens of this group.

Cc1ccc2c(c1)NC(c1cccs1)C1=C(CC(C)(C)CC1=O)N2 (stereo unspecified)	none (no result: HCT116 PTEN-null, ROMK primary, bCat KO growth)
CCNC(=O)C(C)Oc1ccc(Cl)cc1Cl (stereo unspecified)	none (no result: INS promoter inh, HCT116 PTEN-null, bCat KO growth)
Cc1nc2ccc([N+](=O)[O-])cc2nc1C	none (no result: HCT116 PTEN-null, bCat KO growth)
O=C(c1ccc(Cl)cc1)[C@@H]1[C@@H]2C(=O)N(c3cccc4ccccc34)C(=O)[C@@H]2C2c3ccccc3C=NN21 (stereo partly specified)	none (no result: ROMK primary)
C[N+]1(CC(=O)OC2CCCCCCCCCCC2)CCCC1	L major viab 100 (no result: HCT116 PTEN-null, bCat KO growth)
CCc1ccc(-c2c(C)sc(NC(=O)C3CCC3)c2C#N)cc1	L major viab 50 (no result: ROMK primary)
NC(N)=N/N=C/c1ccc(OS(=O)(=O)c2ccccc2)cc1	L major viab 88 (no result: HCT116 PTEN-null, bCat KO growth)
O=c1cnn(-c2ccccc2)c(-c2ccccc2)c1	L major viab 82
COc1ccccc1-n1cc(CN2CCN(CC=C(C)C)C(CCO)C2)cn1 (stereo unspecified)	none (no result: INS promoter inh, HCT116 PTEN-null, ROMK primary, L major viab, bCat KO growth)
CCn1c(-c2cccs2)nc2ccccc21	INS promoter inh inconclusive (no result: ROMK primary)
COc1cc(/C=C/C(=O)Nc2nnc(CC(C)C)s2)cc(OC)c1OC	L major viab 59
COc1ccc(N2CCC(CNC(=S)Nc3cccc(C)c3)C2)cc1 (stereo unspecified)	L major viab 72.4
COc1cccc(/C=N/Nc2ncnc3scc(-c4ccccc4)c23)c1O	L major viab 100
CCN1CCN(C2=CC3=CC(=C(C#N)C#N)CCC3CC2)CC1 (stereo unspecified)	L major viab 88 (no result: HCT116 PTEN-null, ROMK primary, bCat KO growth)
CCN(CC)CC(C)CNC(=O)CC(C(=O)N1CCc2ccccc21)n1ccnc1 (stereo unspecified)	none (no result: ROMK primary)
O=C(/C=C/c1ccccc1Cl)NCc1ccco1	none (no result: INS promoter inh)
O=C(COc1ccccc1)Nc1nc(-c2cccs2)cs1	none
COc1ccc(/C=C2/C(=N)N3C(=NC2=O)Sc2cc(S(C)(=O)=O)ccc23)cc1OC	none (no result: INS promoter inh, HCT116 PTEN-null, L major viab, bCat KO growth)
COc1ccc(-c2cc(C(=O)N3CCN(C(c4ccccc4)c4ccccc4)CC3)no2)cc1	none (no result: INS promoter inh, ROMK primary)
Cc1nc2cc(NC(=O)N(C)c3ccc4ccccc4c3)ccc2o1	INS promoter inh 71 (no result: ROMK primary)
Nn1cnnc1N/N=C/c1ccc(Cl)c([N+](=O)[O-])c1	L major viab 53.9 (no result: HCT116 PTEN-null, bCat KO growth)
CC(=O)c1ccc(NC(=O)N2CCN(c3cccc(Cl)c3)CC2)cc1	L major viab 59
COC(=O)c1ccc(C)c(NS(=O)(=O)c2ccc(OC)cc2)c1	INS promoter inh 100.0
C[C@H]1O[C@@H](O[C@H]2[C@@H](O)C[C@H](O[C@H]3[C@@H](O)C[C@H](O[C@H]4CC[C@@]5(C)[C@H](CC[C@@H]6[C@@H]5C[C@@H](O)[C@]5(C)[C@@H](C7=CC(=O)OC7)CC[C@]65O)C4)O[C@@H]3C)O[C@@H]2C)C[C@H](O)[C@@H]1O	INS promoter inh 100 (no result: ROMK primary)
C=C(C)CNC(=S)N/N=C/c1c(F)cccc1F	none (no result: INS promoter inh, HCT116 PTEN-null, bCat KO growth)
Cc1ccnc(NC(=S)NC(=O)/C=C/c2ccc(Cl)cc2)c1	none
Cn1c(-c2c(N)n(CCc3ccccc3)c3nc4ccccc4nc23)nc2ccccc21	L major viab 99.5
O=[N+]([O-])c1cc2cccnc2c2ncccc12	none (no result: INS promoter inh, HCT116 PTEN-null, ROMK primary, L major viab, bCat KO growth)
COc1ccc(CCN2C(=O)c3[nH]nc(-c4ccccc4O)c3C2c2cccc(Cl)c2)cc1 (stereo unspecified)	L major viab 100.5 (no result: ROMK primary)
O=C(Nc1cccc(Cl)c1)c1cccc(Oc2ccc([N+](=O)[O-])cc2Cl)c1	L major viab 98 (no result: ROMK primary)
c1ccc(CCCCNCC2COc3ccccc3O2)cc1 (stereo unspecified)	L major viab 87 (no result: INS promoter inh, HCT116 PTEN-null, bCat KO growth)
COc1ccc2cc(C(=O)Nc3ccc(O)cc3)sc(=O)c2c1OC	L major viab 100.2
O=S(=O)(NCc1cccc(C(F)(F)F)c1)NCc1ccccc1F	none (no result: HCT116 PTEN-null, ROMK primary, bCat KO growth)
Cn1ccnc1C(=O)C1CCCN(Cc2cn[nH]c2-c2ccc(-c3ccccc3)cc2)C1 (stereo unspecified)	none (no result: INS promoter inh, HCT116 PTEN-null, bCat KO growth)
S=C(Nc1ccccc1)N1N=C(c2cccs2)CC1c1cccs1 (stereo unspecified)	L major viab 74 (no result: INS promoter inh, HCT116 PTEN-null, bCat KO growth)
CCOc1ccccc1NC1=C(Cl)C(=O)N(c2ccccc2)C1=O	none (no result: ROMK primary)
CC1(C)CC(=O)C2=C(C1)N=C1SCCC(=O)N1C2c1cccc([N+](=O)[O-])c1 (stereo unspecified)	none (no result: INS promoter inh, HCT116 PTEN-null, bCat KO growth)
c1ccc(N(c2ccccc2)c2nc(N3CCCC3)nc(-n3ccnc3)n2)cc1	L major viab 98 (no result: INS promoter inh)
COc1ccc(C2CC(c3cccs3)=NN2C(=O)CSc2nc3c(cnn3-c3ccccc3)c(=O)[nH]2)cc1 (stereo unspecified)	L major viab 85
COc1ccc(-c2cc(-c3ccccc3)nc3ncnn23)cc1	none (no result: INS promoter inh, HCT116 PTEN-null, bCat KO growth)
O=C(NC(NC(=S)Nc1ccccc1)C(Cl)(Cl)Cl)c1cccc(Cl)c1 (stereo unspecified)	HCT116 PTEN-null 2.0, L major viab 75, bCat KO growth 2.6 (no result: INS promoter inh)
CS(=O)(=O)N1CCN(c2ccc([N+](=O)[O-])c(NCc3ccccc3)c2)CC1	none (no result: INS promoter inh)
CCOC(=O)c1cnc(SC)nc1Oc1cccc(NC(=O)c2cccc(Cl)c2Cl)c1	none
CSCCC(NS(=O)(=O)c1ccc(Br)cc1)C(=O)OCC(=O)NC1CC1 (stereo unspecified)	INS promoter inh 83 (no result: HCT116 PTEN-null, bCat KO growth)
CCCN1CCC(=NNc2ccc(S(=O)(=O)N(CC)CC)cc2[N+](=O)[O-])CC1	L major viab 100 (no result: INS promoter inh, HCT116 PTEN-null, bCat KO growth)
COC(=O)C1=C(C)N(c2ccc(C)c(C)c2)/C(=C/c2ccco2)C1=O	L major viab 61.4 (no result: INS promoter inh, HCT116 PTEN-null, bCat KO growth)
CC(=O)N1CCN(c2ccccc2NC(=O)COc2ccc(Br)cc2)CC1	none (no result: ROMK primary)
CC1=CSC2=NC(=O)/C(=C\c3cccn3-c3ccccc3)C(=N)N12	L major viab 88
Cc1cc2c3c(c1C)C1(C(=O)N3C(C)(C)CC2C)C(C#N)=C(N)Oc2cc(O)ccc21 (stereo unspecified)	L major viab 69.8
O=C(Nc1cccc(F)c1)N(Cc1ccc(Cl)cc1)CC(O)C(F)(F)F (stereo unspecified)	L major viab 100.6 (no result: ROMK primary)
O=c1oc2ccccc2n1CCCCCn1c(=O)oc2ccccc21	none (no result: INS promoter inh)
CS(=O)(=O)N1CCN(CC(=O)NC2CCCCC2)CC1	none (no result: INS promoter inh, HCT116 PTEN-null, bCat KO growth)
O=C(NCCCN1CCCCCC1)c1ccc2c(Cl)c3c(nc2c1)CCCC3	L major viab 73 (no result: HCT116 PTEN-null, ROMK primary, bCat KO growth)
COc1cccc(/C=C/C(=O)OCC(=O)Nc2ccc(Cl)c(S(=O)(=O)N(C)C)c2)c1OC	none (no result: INS promoter inh, HCT116 PTEN-null, bCat KO growth)
C=CCN1CCN(c2ccncc2S(=O)(=O)N2CCOCC2)CC1	none
Cn1nc(NC(=O)CC23CC4CC(CC(C4)C2)C3)c2c(F)cccc21	none (no result: INS promoter inh, HCT116 PTEN-null, L major viab, bCat KO growth)
Cc1nn(C)c(C(=O)NNC(=S)NCC(C)C)c1Cl	none
CN(C)CC(O)CN1C(=O)N(CN2C(=O)N(CC(O)CN(C)C)C(=O)C2(C)C)C(C)(C)C1=O (stereo unspecified)	none (no result: HCT116 PTEN-null, bCat KO growth)
CCCCNc1ccccc1C(=O)OCC(=O)Nc1ccc(S(N)(=O)=O)cc1	L major viab 78.3
CCOc1ccccc1NC(=O)C1CCN(S(=O)(=O)c2c(C)noc2C)CC1	L major viab 98
CCOC(=O)c1ccc(NC(=S)NCCCN2CCN(C3CCCCC3)CC2)cc1	L major viab 53 (no result: HCT116 PTEN-null, bCat KO growth)
CC(C)(C)NC(=O)c1cccc(NC(=O)c2ccco2)c1	none
COc1ccc(-c2c3c(nc4sc5c(Cl)nc(C)nc5c24)CCC3)cc1	HCT116 PTEN-null 1.5, bCat KO growth 1.2 (no result: ROMK primary)
